For 27 compounds, growth results are on record in PubChem BioAssay (NCI).

What all share (assay): NCI-60 one-dose screen, 48 h (100 = growth as untreated, 0 = no growth, -100 = all killed)
For assay [1], the system named is SK-MEL-2 melanoma. To be noted: 10 µM unless noted.
Assay [2] concerns EKVX NSCLC. To be noted: 10 µM unless noted.
Assay [3] has as its system SN12C renal. To be noted: 10 µM unless noted.
The subject of assay [4] is UO-31 renal. To be noted: 10 µM unless noted.
The subject of assay [5] is TK-10 renal.
Assay [6] deals with ACHN renal. To be noted: 10 µM unless noted.
The subject of assay [7] is CAKI-1 renal. To be noted: 10 µM unless noted.
In assay [8] the test system is A498 renal. To be noted: 10 µM unless noted.
Assay [9] deals with CCRF-CEM leukemia. To be noted: 10 µM unless noted.
Assay [10] has as its system MOLT-4 leukemia. To be noted: 10 µM unless noted.

Where “and” joins values, the source holds several entries; their conditions need not be identical. Identical values can stand only once. Compounds without any hit were thinned out: in the full panel of roughly 83,000, 20% have a hit.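 Negative percent growth values reflect cell death: -40 means 40% of the cells present at the start died, and -100 means all died.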 Values without a mark were called inactive. Calls of active or inactive are those of the source. Rule for the calls: active = growth percent below 10; inactive = the rest.

As for `CCOc1ccc(C(CN2CCOCC2)C(C)=O)cc1OC` (configuration not stated), the growth in assay [1] was 111%; in assay [2], 96.2%; in [3] it was 86.6%; in assay [4], 75.4%; in assay [5] (10 µM unless noted), 49.8%; in assay [6] it was 79.6%. For the same compound, the growth in assay [7] was -89.9% (active); in assay [8], 92.2%; in assay [9], 52.7%; in assay [10], 87.2%.
`COc1cc(/C=C/c2ccnc3ccccc23)cc(OC)c1OC`: the growth was 12.2% in assay [1]; 55.3% in [2]; 31% in assay [3]; 37% in [4]; 70.1% in assay [5] (10 µM unless noted); 54.7% in assay [6]. For the same compound, the growth in assay [7] is 24.3%; in assay [8], 18%; in assay [9], 43.5%; in [10], 14.9%.
In the case of `COC(=O)c1ccc(=O)c2nc3/c(=C/O)c(O)cc(=O)c3[nH]c12`, the growth in assay [1] was -7.27% (active); in assay [2], 35.3%; in assay [3], -5.75% (active); in assay [4], 5.33% (active); in assay [5] (10 µM unless noted) it was 48.1%; in assay [6], 28.5%. The growth in assay [7] is 21.5%; in assay [8] it was 1.77% (active); in [9], 12.6%; in assay [10], 3.55% (active).
As to `O=C(c1ccc(O)c(Br)c1)c1ccc(O)c(Br)c1`, the growth in [1] is 105%; in [2] it was 112%; in assay [3] it was 94.4%; in [4] it was 98.5%; in [5] (10 µM unless noted), 99.4%; in [6], 102%. For the same compound, the growth in [7] is 119%; in [8], 93.9%; in assay [9], 109%.
Consider `O=C(CCl)N1c2ccccc2Sc2c1ccc1ccccc21`, for which the growth was 82.7% in assay [1]; 96.1% in [2]; 73.8% in assay [3]; 70.4% in assay [4]; 119% in [5] (10 µM unless noted); 78.7% in assay [6]. The growth in [7] was 80.7%; in assay [8], 110%; in assay [9], 6.54% (active); in assay [10] it was 12%.
For `Nc1cccc2cccc([N+](=O)[O-])c12`, the growth is 98.3% in [1]; 120% in [2]; 107% in assay [3]; 74.7% in assay [4]; 109% in [5] (10 µM unless noted); 116% in [6]. The results for the growth in assay [7], in [8] and in [9] were 107%, 104% and 102%, respectively.
`Cc1ccc(NC2=CC(=O)C(=O)c3ccccc32)cc1`: the growth was 4.01% (active) in assay [1]; 73% in assay [2]; -39.2% (active) in assay [3]; -18.4% (active) in assay [4]; 42.4% in assay [5] (10 µM unless noted); 21.9% in assay [6]. The growth is 35.5% in assay [7], 63.2% in assay [8], 27% in assay [9] and 28.7% in assay [10].
On to `Oc1cc(Cl)ccc1Cc1ccc(Cl)cc1O`, for which the growth is 66.1% in assay [1]; 51.2% in [2]; 36.2% in [3]; 46.4% in assay [4]; 95.6% in assay [5] (10 µM unless noted); 49.4% in assay [6]. Besides, the growth in [7] is 92.9%; in assay [8], 126%; in assay [9] it was 45.7%; in assay [10], 43.5%.
For the compound `O=C1C=CC(=O)c2c(O)c(CO)c(CO)c(O)c21`, the growth in [1] is 119%; in [2] it was 105%; in assay [3], 101%; in assay [4], 75.5%; in [5] (10 µM unless noted), 107%; in assay [6], 95.3%. In addition, the growth in assay [7] was 93.4%; in assay [8], 120%; in assay [9] it was 78.5%; in assay [10], 86.6%.
For `Oc1ccc(Cl)cc1Cc1cc(Cl)ccc1O`, the growth is 5.31% (active) in [1]; 60.9% in assay [2]; 11.4% in [3]; 22.9% in assay [4]; 113% in assay [5] (10 µM unless noted); 26.1% in assay [6]. For the same compound, the growth is 83.5% in assay [7], 63.6% in [8], 22.7% in assay [9] and 41.3% in assay [10].
Take `CCCOC(=O)c1nc(N(CC2CCCCC2)C(=O)NC)sc1/N=C/c1ccccc1`: the growth is -0.0368% (active) in [1]; 9.94% (active) in [2]; 15% in assay [3]; 23.9% in assay [4]; 52.5% in assay [5] (10 µM unless noted); 17.4% in assay [6]. In addition, the growth in assay [7] is 31.7%; in assay [8], 63.5%; in assay [9], 2.45% (active); in assay [10], 3.07% (active).
For `CC1C(c2ccccc2)OCCN1C(=S)Nc1ccc(S(=O)(=O)N2CCCCC2)cc1` (configuration not stated), the growth was 104% in assay [1]; 92.1% in assay [2]; 96.1% in [3]; 94.5% in assay [4]; 116% in assay [5] (10 µM unless noted); 96.4% in assay [6]. Further, the growth was 36.4% in [7], 99.3% in assay [8], 81% in [9] and 99.5% in assay [10].
As for `Cc1oc2c(C)c3oc(=O)cc(C)c3cc2c1CCl`, the growth was 109% in assay [1]; 68.4% in [2]; 67.8% in assay [3]; 47.6% in assay [4]; 86.1% in [5] (10 µM unless noted); 78.3% in assay [6]. The growth in [7] was 51.8%; in assay [8], 61.8%; in [9], 47.6%; in assay [10] it was 63.6%.
In the case of `COc1ccc(C(OCC2OC(n3ccc(NC(=O)c4ccccc4)nc3=O)C(O)C2O)(c2ccccc2)c2ccccc2)cc1` (configuration not stated), the growth in [1] is 90.1%; in assay [2], 38.4%; in assay [3], -38.2% (active); in [4], 22.7%; in assay [5] (10 µM unless noted) it was 81.5%; in assay [6], 47.3%. The growth in [7] was 55%; in assay [8], 52.8%; in assay [9] it was 47.1%; in assay [10], 3.18% (active).
As to `CC(=O)C1Cc2ccccc2C1=O` (configuration not stated), the growth is 124% in assay [1]; 80.6% in assay [2]; 98% in assay [3]; 79.5% in assay [4]; 142% in assay [5] (10 µM unless noted); 97.6% in assay [6]. In addition, the growth in [7] is 82.6%; in assay [8], 110%; in assay [9] it was 125%; in assay [10] it was 115%.
Consider `CC(C)=CCCC(C)C1=C(O)C(=O)C(C)=CC1=O` (configuration not stated), for which the growth is 92.9% in assay [1]; 122% in [2]; 106% in assay [3]; -98.3% (active) in [4]; 5.08% (active) in assay [5] (10 µM); -99.3% (active) and -84.7% (active) in assay [5] (100 µM). The growth is -39% (active) in [6]; 88.4% in assay [7]; 92.9% in [8]; -29.2% (active) in [9]; -30.1% (active) in assay [10].
Turning to `O=C(CCl)N(c1ccccc1)c1ccccc1`, the growth in assay [1] was 97.7%; in [2] it was 111%; in assay [3], 99.6%; in assay [4], 86.7%; in [5] (10 µM unless noted), 105%; in [6], 109%. Besides, the growth was 105% in assay [7], 105% in [8], 92.7% in assay [9] and 102% in assay [10].
Regarding `Oc1ccc2ccccc2c1N=Nc1nccs1`, the growth was 153% in [1]; -9.54% (active) in assay [2]; 34.4% in assay [3]; 59.3% in assay [4]; -14% (active) in assay [5] (10 µM unless noted); 10.3% in [6]. Also, the growth in assay [7] is -31.1% (active); in [8], 136%; in assay [9], -7.19% (active); in [10], -4.26% (active).
For the compound `CN(C)CCSC1=Nc2ccc(Cl)cc2C(c2ccccc2Cl)N(C)C1` (configuration not stated), the growth in [1] is 81.8%; in [2], 81%; in [3] it was 63.8%; in assay [4], 24.5%; in [5] (10 µM unless noted) it was 64.9%; in assay [6] it was 74.2%. The growth in assay [7] is 20.5%; in [8], 127%; in assay [9], 85.2%; in assay [10], 79.2%.
For the compound `O=[N+]([O-])c1ccc(C(Br)c2ccc([N+](=O)[O-])cc2)cc1`, the growth in assay [1] was 97.6%; in assay [2], 109%; in assay [3] it was 54.9%; in [4] it was 47.4%; in assay [5] (10 µM unless noted), 97.5%; in assay [6] it was 98.3%. The growth in assay [7] was 92.2%; in assay [8], 101%; in [9], 16.3%; in assay [10], 12.5%.
Turning to `COc1ccc(NC(=O)/C(=C/N2C(=O)/C(=C/c3ccc(OC)c(OC)c3)NC2=S)C(C)=O)cc1`, the growth in [1] was 87.1%; in assay [2], 93.5%; in [3] it was 80.8%; in assay [4], 54.6%; in assay [5] (10 µM unless noted), 110%; in assay [6], 79.6%. The growth in assay [7] was 92.3%; in assay [8], 87.6%; in assay [9] it was 80.3%.
`CCOc1cc(F)c([N+](=O)[O-])cc1[N+](=O)[O-]`: the growth in assay [1] is 50.4%; in [2], 101%; in assay [3], 90.5%; in assay [4], 45.4%; in [5] (10 µM unless noted) it was 12.5%; in [6], 12.7%. Also, the growth was 18.8% in [7], 101% in assay [8], 9.98% (active) in assay [9] and 9.18% (active) in [10].
On to `CCOC(=O)c1[nH]c(C#N)c(C(=O)OCC)c1C`, for which the growth in assay [1] was 104%; in [2], 93.3%; in assay [3] it was 92.5%; in assay [4], 90.2%; in [5] (10 µM unless noted), 104%; in assay [6], 101%. The growth in assay [7] is 94.7%; in assay [8], 96.7%; in [9], 97.3%.
With `CCc1cnc2ccccc2c1/C=C/c1ccc(N(C)C)cc1`, the growth is 30.3% in [1]; 62.4% in assay [2]; 52.3% in assay [3]; 44.6% in assay [4]; 57.1% in [5] (10 µM unless noted); 60.3% in assay [6]. The growth in [7] is 51.6%; in [8], 34%; in assay [9], 32.9%; in assay [10], 33.9%.
`CCOc1ccc(C(C[N+](=O)[O-])Sc2ccccc2N)cc1` (configuration not stated): the growth in assay [1] is 98.7%; in assay [2], 66.9%; in assay [3], 65%; in assay [4], -62.9% (active); in assay [5] (10 µM unless noted) it was 106%; in assay [6] it was 55.4%. Further, the growth in [7] is 64.6%; in assay [8], 109%; in assay [9], 30.3%; in [10] it was 4.52% (active).
For the compound `S=c1[nH]c2cc(Cl)ccc2s1`, the growth in [1] was 100%; in [2], 102%; in assay [3], 96.6%; in assay [4], 66%; in assay [5] (10 µM unless noted) it was 97.6%; in assay [6] it was 95.2%. In addition, the growth is 92.3% in [7], 132% in [8], -43.5% (active) in assay [9] and 108% in assay [10].
`CC1=CC(=O)C=CC1(C)C(Cl)(Cl)Cl` (configuration not stated): the growth in assay [1] is 87.5%; in assay [2], 100%; in assay [3], 88.8%; in assay [4], 92%; in assay [5] (10 µM unless noted), 80.2%; in assay [6], 97.3%. For the same compound, the growth in [7] was 104%; in [8] it was 87.6%; in assay [9], 94.9%; in [10], 93.9%.
